{
  "source": "the supplement of paper PMC8728848",
  "binders": {"B1": {"name": "AntigenI/IIC123 (Streptococcus mutans), C9E3B4 (protein)", "chain": "MASMTGGQQMGRIHFHYFKLAVQPQVNKEIRNNNDINIDRTLVAKQSVVKFQLKTADLPAGRDETTSFVLVDPLPSGYQFNPEATKAASPGFDVTYDNATNTVTFKATAATLATFNADLTKSVATIYPTVVGQVLNDGATYKNNFTLTVNDAYGIKSNVVRVTTPGKPNDPDNPNNNYIKPTKVNKNENGVVIDGKTVLAGSTNYYELTWDLDQYKNDRSSADTIQKGFYYVDDYPEEALELRQDLVKITDANGNEVTGVSVDNYTNLEAAPQEIRDVLSKAGIRPKGAFQIFRADNPREFYDTYVKTGIDLKIVSPMVVKKQMGQTGGSYENQAYQIDFGNGYASNIIINNVPKINPKKDVTLTLDPADTNNVDGQTIPLNTVFNYRLIGGIIPADHSEELFEYNFYDDYDQTGDHYTGQYKVFAKVDITFKDGSIIKSGAELTQYTTAEVDTAKGAITIKFKEAFLRSVSIDSAFQAESYIQMKRIAVGTFENTYINTVNGVTYSSLEHHHHHH"}},
  "assay_in_all_cases": "glycan array binding signal (z-score within array); higher = stronger binding",
  "conditions_in_all_cases": "glycan notation: IUPAC condensed, linker removed",
  "key": {"[1]": {"biological_target": "Fuc(a1-2)Gal(b1-3)GlcNAc(b1-3)[Fuc(a1-2)Gal(b1-3)GlcNAc(b1-6)]GalNAc", "summary_of_the_method": "(§1)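 Arrays were curated from the Consortium for Functional Glycomics database, 3228 in total, and kept only where the protein sequence was available. Binding is expressed as a within-array Z-score. This score was averaged across arrays of the same protein sequence at different concentrations or buffers and across linkers, and negative values can be read as non-binding.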"}, "[2]": {"biological_target": "Fuc(a1-2)Gal(b1-3)[Fuc(a1-4)]GlcNAc(b1-3)[Gal(b1-4)GlcNAc(b1-6)]Gal(b1-4)Glc", "summary_of_the_method": "as §1"}, "[3]": {"biological_target": "Fuc(a1-2)Gal(b1-4)GlcNAc(b1-3)Gal(b1-4)GlcNAc(b1-3)Gal(b1-4)GlcNAc", "summary_of_the_method": "as §1"}, "[4]": {"biological_target": "Fuc(a1-2)Gal(b1-4)GlcNAc(b1-6)GalNAc", "summary_of_the_method": "as §1"}, "[5]": {"biological_target": "Fuc(a1-2)[Gal(a1-3)]Gal(b1-3)GlcNAc(b1-2)Man(a1-3)[Fuc(a1-2)[Gal(a1-3)]Gal(b1-3)GlcNAc(b1-2)Man(a1-6)]Man(b1-4)GlcNAc(b1-4)[Fuc(a1-6)]GlcNAc", "summary_of_the_method": "as §1"}, "[6]": {"biological_target": "Fuc(a1-2)[Gal(a1-3)]Gal(b1-3)GlcNAc(b1-6)GalNAc", "summary_of_the_method": "as §1"}, "[7]": {"biological_target": "Fuc(a1-2)[GalNAc(a1-3)]Gal(b1-3)GlcNAc(b1-3)GalNAc", "summary_of_the_method": "as §1"}, "[8]": {"biological_target": "Fuc(a1-3)[Gal(b1-4)]GlcNAc(b1-2)Man(a1-3)[Fuc(a1-3)[Gal(b1-4)]GlcNAc(b1-2)Man(a1-6)]Man(b1-4)GlcNAc(b1-4)GlcNAc", "summary_of_the_method": "as §1"}, "[9]": {"biological_target": "Gal(a1-3)Gal(b1-3)GlcNAc(b1-2)Man(a1-3)[Gal(a1-3)Gal(b1-3)GlcNAc(b1-2)Man(a1-6)]Man(b1-4)GlcNAc(b1-4)GlcNAc", "summary_of_the_method": "as §1"}, "[10]": {"biological_target": "Gal(a1-3)Gal(b1-3)[Fuc(a1-4)]GlcNAc(b1-2)Man(a1-3)[Gal(a1-3)Gal(b1-3)[Fuc(a1-4)]GlcNAc(b1-2)Man(a1-6)]Man(b1-4)GlcNAc(b1-4)GlcNAc", "summary_of_the_method": "as §1"}, "Gal(b1-2)Gal": {"biological_target": "Gal(b1-2)Gal", "summary_of_the_method": "as §1"}, "Gal(b1-3)Gal": {"biological_target": "Gal(b1-3)Gal", "summary_of_the_method": "as §1"}, "[11]": {"biological_target": "Gal(b1-3)GalNAc(a1-3)[Fuc(a1-2)]Gal(b1-4)GlcNAc", "summary_of_the_method": "as §1"}, "[12]": {"biological_target": "Gal(b1-3)GlcNAc(a1-6)Gal(b1-4)GlcNAc", "summary_of_the_method": "as §1"}, "[13]": {"biological_target": "Gal(b1-3)[Fuc(a1-4)]GlcNAc(b1-6)GalNAc", "summary_of_the_method": "as §1"}, "[14]": {"biological_target": "Gal(b1-3)[GlcNAc(b1-6)]GalNAc", "summary_of_the_method": "as §1"}, "[15]": {"biological_target": "Gal(b1-4)GlcNAc(b1-2)Man(a1-3)[Gal(b1-4)GlcNAc(b1-2)Man(a1-6)][GlcNAc(b1-4)]Man(b1-4)GlcNAc(b1-4)[Fuc(a1-6)]GlcNAc", "summary_of_the_method": "as §1"}, "[16]": {"biological_target": "Gal(b1-4)GlcNAc(b1-2)Man(a1-3)[GlcNAc(b1-2)Man(a1-6)]Man(b1-4)GlcNAc(b1-4)GlcNAc", "summary_of_the_method": "as §1"}, "[17]": {"biological_target": "Gal(b1-4)GlcNAc(b1-2)[Gal(b1-4)GlcNAc(b1-4)]Man(a1-3)[GlcNAc(b1-4)][Gal(b1-4)GlcNAc(b1-2)[Gal(b1-4)GlcNAc(b1-6)]Man(a1-6)]Man(b1-4)GlcNAc(b1-4)GlcNAc", "summary_of_the_method": "as §1"}, "[18]": {"biological_target": "Gal(b1-4)GlcNAc(b1-3)Gal(b1-3)GalNAc", "summary_of_the_method": "as §1"}, "[19]": {"biological_target": "Gal(b1-4)GlcNAc(b1-3)Gal(b1-4)GlcNAc(b1-2)[Gal(b1-4)GlcNAc(b1-3)Gal(b1-4)GlcNAc(b1-6)]Man(a1-6)[Gal(b1-4)GlcNAc(b1-3)Gal(b1-4)GlcNAc(b1-2)Man(a1-3)]Man(b1-4)GlcNAc(b1-4)[Fuc(a1-6)]GlcNAc", "summary_of_the_method": "as §1"}, "[20]": {"biological_target": "Gal(b1-4)GlcNAc(b1-3)Gal(b1-4)GlcNAc(b1-3)Gal(b1-4)GlcNAc(b1-2)Man(a1-3)[Gal(b1-4)GlcNAc(b1-3)Gal(b1-4)GlcNAc(b1-3)Gal(b1-4)GlcNAc(b1-2)Man(a1-6)]Man(b1-4)GlcNAc(b1-4)GlcNAc", "summary_of_the_method": "as §1"}, "[21]": {"biological_target": "Gal(b1-4)GlcNAc(b1-3)Gal(b1-4)GlcNAc(b1-3)Gal(b1-4)GlcNAc(b1-2)Man(a1-3)[Gal(b1-4)GlcNAc(b1-3)Gal(b1-4)GlcNAc(b1-3)Gal(b1-4)GlcNAc(b1-2)Man(a1-6)]Man(b1-4)GlcNAc(b1-4)[Fuc(a1-6)]GlcNAc", "summary_of_the_method": "as §1"}},
  "note": "Many of the other results were omitted from the sample, so the strongest signals are more common in it than they were.",
  "data": [
    {"binder": "B1", "values": [
      {"measurement": "glycan array binding signal (z-score)", "setting": "[1]", "result": 3.07},
      {"measurement": "glycan array binding signal (z-score)", "setting": "[2]", "result": -0.704},
      {"measurement": "glycan array binding signal (z-score)", "setting": "[3]", "result": -0.137},
      {"measurement": "glycan array binding signal (z-score)", "setting": "[4]", "result": 3.81},
      {"measurement": "glycan array binding signal (z-score)", "setting": "[5]", "result": 0.417},
      {"measurement": "glycan array binding signal (z-score)", "setting": "[6]", "result": -1.42},
      {"measurement": "glycan array binding signal (z-score)", "setting": "[7]", "result": 2.85},
      {"measurement": "glycan array binding signal (z-score)", "setting": "[8]", "result": -0.441},
      {"measurement": "glycan array binding signal (z-score)", "setting": "[9]", "result": 3.54},
      {"measurement": "glycan array binding signal (z-score)", "setting": "[10]", "result": 3.25},
      {"measurement": "glycan array binding signal (z-score)", "setting": "Gal(b1-2)Gal", "result": -0.762},
      {"measurement": "glycan array binding signal (z-score)", "setting": "Gal(b1-3)Gal", "result": -1.1},
      {"measurement": "glycan array binding signal (z-score)", "setting": "[11]", "result": -0.841},
      {"measurement": "glycan array binding signal (z-score)", "setting": "[12]", "result": -1.82},
      {"measurement": "glycan array binding signal (z-score)", "setting": "[13]", "result": 1.06},
      {"measurement": "glycan array binding signal (z-score)", "setting": "[14]", "result": 0.715},
      {"measurement": "glycan array binding signal (z-score)", "setting": "[15]", "result": -1.3},
      {"measurement": "glycan array binding signal (z-score)", "setting": "[16]", "result": -0.939},
      {"measurement": "glycan array binding signal (z-score)", "setting": "[17]", "result": 0.437},
      {"measurement": "glycan array binding signal (z-score)", "setting": "[18]", "result": 0.003},
      {"measurement": "glycan array binding signal (z-score)", "setting": "[19]", "result": 4.84},
      {"measurement": "glycan array binding signal (z-score)", "setting": "[20]", "result": 2.33},
      {"measurement": "glycan array binding signal (z-score)", "setting": "[21]", "result": 3.9}
    ]}
  ]
}
